Experimental data as given in the supplement of paper PMC8728848.
The entries come from a sample that favours the strongest signals as a whole.

How the values were obtained:
Assay in all cases: glycan array binding signal (z-score within array); higher = stronger binding
Conditions in all cases: glycan notation: IUPAC condensed, linker removed
[1] = target: GlcNAc(b1-3)Gal(b1-4)GlcNAc(b1-3)Gal(b1-4)GlcNAc(b1-3)Gal(b1-4)GlcNAc(b1-2)Man(a1-3)[GlcNAc(b1-3)Gal(b1-4)GlcNAc(b1-3)Gal(b1-4)GlcNAc(b1-3)Gal(b1-4)GlcNAc(b1-2)Man(a1-6)]Man(b1-4)GlcNAc(b1-4)[Fuc(a1-6)]GlcNAc
In short: (§1)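 Negative Z-scores can be read as non-binding. The Z-score is calculated within each array and then averaged across arrays of one protein sequence at different concentrations or buffers and across linkers. Arrays, 3228 in all, were curated from the Consortium for Functional Glycomics database and kept only where the protein sequence was available.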

[2] = target: GlcNAc(b1-3)Man
In short: as §1

[3] = target: GlcNAc(b1-4)GlcNAc
In short: as §1

[4] = target: Kdn(a2-3)Gal(b1-4)GlcNAc
In short: as §1

[5] = target: Man(a1-2)Man(a1-6)[Man(a1-3)]Man(a1-6)[Man(a1-2)Man(a1-2)Man(a1-3)]Man(b1-4)GlcNAc(b1-4)GlcNAc
In short: as §1

[6] = target: Neu5Ac(a2-3)Gal
In short: as §1

[7] = target: Neu5Ac(a2-3)Gal(b1-3)GalNAc(b1-4)[Neu5Ac(a2-3)]Gal(b1-4)Glc
In short: as §1

[8] = target: Neu5Ac(a2-3)Gal(b1-4)GlcNAc(b1-2)Man
In short: as §1

[9] = target: Neu5Ac(a2-3)Gal(b1-4)GlcNAc(b1-2)Man(a1-3)[Neu5Ac(a2-3)Gal(b1-4)GlcNAc(b1-2)Man(a1-6)]Man(b1-4)GlcNAc(b1-4)[Fuc(a1-6)]GlcNAc
In short: as §1

[10] = target: Neu5Ac(a2-3)Gal(b1-4)GlcNAc(b1-3)Gal(b1-4)GlcNAc(b1-3)Gal(b1-4)GlcNAc(b1-2)Man(a1-3)[Neu5Ac(a2-3)Gal(b1-4)GlcNAc(b1-3)Gal(b1-4)GlcNAc(b1-3)Gal(b1-4)GlcNAc(b1-2)Man(a1-6)]GalNAc
In short: as §1

[11] = target: Neu5Ac(a2-3)GalNAc(b1-4)GlcNAc
In short: as §1

[12] = target: Neu5Ac(a2-6)Gal(b1-4)GlcNAc(b1-2)Man(a1-3)Man(b1-4)GlcNAc(b1-4)GlcNAc
In short: as §1

[13] = target: Neu5Ac(a2-6)Gal(b1-4)GlcNAc(b1-2)Man(a1-3)[Man(a1-6)]Man(b1-4)GlcNAc(b1-4)GlcNAc
In short: as §1

[14] = target: Neu5Ac(a2-8)Neu5Ac(a2-3)[Gal(b1-3)GalNAc(b1-4)]Gal(b1-4)Glc
In short: as §1

[15] = target: Neu5Gc(a2-8)Neu5Gc(a2-6)Gal(b1-4)GlcNAc
In short: as §1

B1: Als3-41 (Candida albicans) (protein)
chain: KTITGVFNSFNSLTWSNAATYNYKGPGTPTWNAVLGWSLDGTSASPGDTFTLNMPCVFKFTTSQTSVDLTAHGVKYATCQFQAGEEFMTFSTLTCTVSNTLTPSIKALGTVTLPLAFNVGGTGSSVDLEDSKCFTAGTNTVTFNDGGKKISINVDFERSNVDPKGYLTDSRVIPSLNKVSTLFVAPQCANGYTSGTMGFANTYGDVQIDCSNIHVGITKGLNDWNYPVSSESFSYTKTCSSNGIFITYKNVPAGYRPFVDAYISATDVNSYTLSYANEYTCAGGYWQRAPFTLRWTGYRNSDAGSNGIVIVATTRTVTDSTTAVTTLPFDPNRDKTKTIEILKPIPTTTITTSYVGVTTSYLTKTAPIGETATVIVD
- glycan array binding signal (z-score) [1]: 1.72
- glycan array binding signal (z-score) [2]: 0.501
- glycan array binding signal (z-score) [3]: 1.79
- glycan array binding signal (z-score) [4]: -0.355
- glycan array binding signal (z-score) [5]: -0.239
- glycan array binding signal (z-score) [6]: -0.322
- glycan array binding signal (z-score) [7]: -0.31
- glycan array binding signal (z-score) [8]: 0.213
- glycan array binding signal (z-score) [9]: -0.35
- glycan array binding signal (z-score) [10]: 6.54
- glycan array binding signal (z-score) [11]: -0.224
- glycan array binding signal (z-score) [12]: -0.296
- glycan array binding signal (z-score) [13]: -0.268
- glycan array binding signal (z-score) [14]: -0.006
- glycan array binding signal (z-score) [15]: -0.217
